The source of these data is PubChem BioAssay (NCI).

About 79,000 compounds went through this panel and 15% of them were active in at least one assay; those are over-represented in the sample as a whole. A number with no mark means an inactive call. The source made the active and inactive calls. No stated cut-off is given here; in the data, active means growth inhibition above about 70%; inactive means the rest.

A short description of assay [1]: NCI Yeast Anticancer Drug Screen. Data for the rad50 strain (AID 155).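 Further: 0% = growth of vehicle-only cultures of the same strain.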 To be noted: S. cerevisiae rad50 strain growth inhibition; at 50.0 µM; active compounds read high. The gist of the method: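 Genetically altered yeast (DNA repair pathway); compound treatment; growth inhibition vs vehicle ctrl.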
Assay [2] in a line: NCI Yeast Anticancer Drug Screen. Data for the mec2-1 strain (AID 157). The conditions noted are these: S. cerevisiae mec2-1 strain, at 50.0 µM, active compounds read high. An outline of the steps:
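Vehicle-treated cultures served as reference for growth inhibition of compound-exposed mec2-1 yeast.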

Assay [3] can be described thus: NCI Yeast Anticancer Drug Screen. Data for the sgs1 mgt1 strain (AID 161).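 Further: 0% = growth of cultures given vehicle only.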 The conditions noted are these: S. cerevisiae sgs1 mgt1 strain, at 50.0 µM, active compounds read high. The gist of the method: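 Mutant yeast exposed to compound; growth scored against vehicle-only wells.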
The nature of assay [4]: NCI Yeast Anticancer Drug Screen. Data for the cln2 rad14 strain (AID 165).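 Further: 0% = growth equal to vehicle treated cultures.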 To be noted: S. cerevisiae cln2 rad14 strain, at 50.0 µM, active compounds read high. The gist of the method:
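Each compound was tested on cln2 rad14 yeast. Inhibition of growth was calculated against vehicle-exposed controls.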

A short description of assay [5]: NCI Yeast Anticancer Drug Screen. Data for the bub3 strain (AID 167). The conditions noted are these: S. cerevisiae bub3 mutant strain, at 50.0 µM, active compounds read high. The gist of the method: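 Yeast carrying a defined mutation is treated with each compound, and growth is compared with that of vehicle-exposed cells to give inhibition.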
Assay [6] in a line: NCI Yeast Anticancer Drug Screen. Data for the mlh1 rad18 strain (AID 175). To be noted: S. cerevisiae mlh1 rad18 strain growth inhibition; at 50.0 µM; active compounds read high. The gist of the method: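 Vehicle-treated cultures served as the reference for growth inhibition in a yeast strain carrying DNA damage repair alterations exposed to each compound.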

In the case of `CCCCCCCCCCCCCCC(=O)OCCN(C)C`, the growth inhibition in assay [1] is -3.6%; in assay [2], -18%; in assay [3], 1.45%; in assay [4] it was -18.2%; in assay [5] it was 8.35%; in assay [6], -10.1%.
Consider `CC1CP(=O)(Cc2ccccc2)C(C)(c2ccccc2)C1=O` (stereo unspecified), for which the growth inhibition in assay [1] was -18.4%; in assay [2] it was -0.95%; in assay [3] it was 31.4%; in assay [4] it was -4.2%; in assay [5] it was 40.2%; in assay [6] it was -6.5%.
Turning to `COc1ccc(C2(C3NCCC4=C3CCCC4)CC2)cc1` (stereo unspecified), the growth inhibition was 11.9% in assay [1]; -5.75% in assay [2]; 32% in assay [3]; -4.1% in assay [4]; -3.7% in assay [5]; 23.6% in assay [6].
`COc1ccc(C(=O)Sc2c(-c3ccccc3)c(=O)n(-c3ccccc3)c(=S)n2-c2ccccc2)cc1`: the growth inhibition in assay [1] is 0.75%; in assay [2] it was -4.9%; in assay [3], 2.45%; in assay [4], 1.7%; in assay [5] it was 0.6%; in assay [6] it was 10.1%.
As to `CN(CCN1CCOCC1)C(c1ccccc1)c1ccccc1`, the growth inhibition is 83.7% (active) in assay [1]; 66.3% in assay [2]; 87.9% (active) in assay [3]; 61.8% in assay [4]; 52.4% in assay [5]; 67.4% in assay [6].
With `CC1C[C@]2(C)C(=O)N(c3ccccc3)C(=N)[C@@H]2N(C)c2ccccc21` (stereo partly specified), the growth inhibition in assay [1] was -14.2%; in assay [2], 6.7%; in assay [3], -3.55%; in assay [4], -4.15%; in assay [5], 25.9%; in assay [6], -15.8%.
Consider `Cc1ccc(S(=O)(=O)C(C#N)CCC(=O)c2ccc(Cl)cc2)cc1` (stereo unspecified), for which the growth inhibition is 6.25% in assay [1]; 3.55% in assay [2]; 6.75% in assay [3]; 9.45% in assay [4]; 10.2% in assay [5]; 17.6% in assay [6].
On to `CCCCn1cnc2ccc3[nH]c(C)nc3c2c1=O`, for which the growth inhibition in assay [1] is 29.4%; in assay [2], -4.85%; in assay [3], 34.1%; in assay [4] it was -3.55%; in assay [5], -6.35%; in assay [6], 21.4%.
Regarding `C[N+](C)(C)CC(=O)NC(=O)N/N=C\C(CC#N)CN(Cc1ccccc1)Cc1ccccc1` (stereo unspecified), the growth inhibition in assay [1] is 23.5%; in assay [2], 13.7%; in assay [3], 19.1%; in assay [4] it was 10.6%; in assay [5] it was 2.35%; in assay [6], 12.2%.
As for `Cc1ccc(N=NNc2ccccc2)cc1`, the growth inhibition in assay [1] is -7.7%; in assay [2] it was -8.05%; in assay [3], -7.65%; in assay [4] it was -13.9%; in assay [5], -11.3%; in assay [6], -7.6%.
With `O=C1NC(N2CCCCC2)=N/C1=C\c1ccc(Cl)cc1`, the growth inhibition is -7.5% in assay [1]; -7% in assay [2]; 2.4% in assay [3]; 7.55% in assay [4]; -12.3% in assay [5]; -38.5% in assay [6].
For the compound `N#Cc1ccc(Sc2ccccc2)cc1C#N`, the growth inhibition in assay [1] was 12.8%; in assay [2], -8.7%; in assay [3] it was 24.4%; in assay [4] it was 10.2%; in assay [5], 24.9%; in assay [6], 0.6%.
With `CSc1nc(NC2OCC(OC(C)=O)C(OC(C)=O)C2OC(C)=O)c2c(n1)OCC2=O` (stereo unspecified), the growth inhibition in assay [1] was -17%; in assay [2] it was -21.6%; in assay [3] it was -21.6%; in assay [4] it was 6.1%; in assay [5] it was 13.4%; in assay [6] it was -10.5%.
Consider `CNC(CCc1ccccc1)C(=O)O` (stereo unspecified), for which the growth inhibition is 1.9% in assay [1]; -1.25% in assay [2]; 8.4% in assay [3]; -7.3% in assay [4]; 4.4% in assay [5]; 2.7% in assay [6].
For `COC(=O)C1CC(=O)CCC1c1ccccc1` (stereo unspecified), the growth inhibition in assay [1] is 1.5%; in assay [2] it was -7.25%; in assay [3] it was -16.1%; in assay [4], -6.45%; in assay [5] it was -7.55%; in assay [6], -16.6%.
With `O=c1[nH]cnc2c1ncn2CCCCc1ccccc1`, the growth inhibition in assay [1] is 8.4%; in assay [2], -5.25%; in assay [3] it was 8.45%; in assay [4], 0.9%; in assay [5], 5.7%; in assay [6], 14.8%.
Consider `c1ccc(SCc2ccc3c(c2)OCO3)cc1`, for which the growth inhibition was 27.4% in assay [1]; 1.4% in assay [2]; 18.2% in assay [3]; 9.25% in assay [4]; 18.8% in assay [5]; 16.8% in assay [6].
As to `CC1=C(C(=O)Nc2cc(C)ccn2)CCO1`, the growth inhibition in assay [1] was 4.55%; in assay [2] it was -11.4%; in assay [3] it was -7.2%; in assay [4], -33%; in assay [5], 11.7%; in assay [6] it was 15%.
On to `Cn1cnc2c(=S)nc[nH]c21`, for which the growth inhibition in assay [1] is 7.75%; in assay [2], -10%; in assay [3], -25.1%; in assay [4] it was -9.9%; in assay [5], -8.75%; in assay [6] it was -20.9%.
On to `COCCCNC(=O)c1nc2ccccc2c(=O)n1NC(=O)Cc1ccccc1`, for which the growth inhibition is -14.1% in assay [1]; -19.8% in assay [2]; 7% in assay [3]; 4.35% in assay [4]; 0.3% in assay [5]; -7.75% in assay [6].
`CCSCCCSCCSCC`: the growth inhibition in assay [1] was 58.5%; in assay [2], 46.5%; in assay [3], 57.5%; in assay [4], 43.7%; in assay [5], 63.5%; in assay [6], 56%.
